# Test results reported in publication PMC7862700, “An all-to-all approach to the identification of sequence-specific readers for epigenetic DNA modifications on cytosine”.
# How the values were obtained:
# Assay in all cases: DAPPL (digital affinity profiling via proximity ligation, sequencing); 10 mM Tris-HCl pH 7.5, 50 mM NaCl, 1 mM DTT, 4% glycerol, room temperature, 30 min; GST-TFs on glutathione beads, 16-mer random dsDNA library, 0.1% formaldehyde crosslink after washing; high values mean tight binding
# [1] = target: T1, FEV (Homo sapiens, UniProt Q99581 1-238); conditions: protein: recombinant; tags: N-terminal GST; dsDNA, one strand shown
# T1 sequence: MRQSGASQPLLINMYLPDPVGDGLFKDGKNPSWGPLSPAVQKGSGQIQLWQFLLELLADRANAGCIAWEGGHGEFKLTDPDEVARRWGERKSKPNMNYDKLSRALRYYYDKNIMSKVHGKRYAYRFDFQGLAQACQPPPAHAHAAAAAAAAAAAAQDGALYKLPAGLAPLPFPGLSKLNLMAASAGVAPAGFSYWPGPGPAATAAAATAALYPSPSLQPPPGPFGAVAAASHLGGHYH
# In short: (§1)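 Binding signal is defined as a hexamer's read frequency for one factor over its frequency for the tag-only sample. To obtain reads, GST-fused human transcription factors were expressed in yeast, captured on glutathione beads, barcoded with DNA and pooled with that sample. Pools met 200 nmole of a 16-mer random double-stranded DNA library in Tris/NaCl/DTT/glycerol buffer for 30 min at room temperature before washing, 0.1% formaldehyde crosslinking, proximity ligation (BsaI/T4 ligase, 1 h, 37 °C), PCR and Illumina NextSeq500 sequencing.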
# [2] = target: ETV5 (Homo sapiens, UniProt P41161 1-510); conditions: protein: recombinant; tags: N-terminal GST; dsDNA, one strand shown
# Chain of ETV5 (P41161 whole entry): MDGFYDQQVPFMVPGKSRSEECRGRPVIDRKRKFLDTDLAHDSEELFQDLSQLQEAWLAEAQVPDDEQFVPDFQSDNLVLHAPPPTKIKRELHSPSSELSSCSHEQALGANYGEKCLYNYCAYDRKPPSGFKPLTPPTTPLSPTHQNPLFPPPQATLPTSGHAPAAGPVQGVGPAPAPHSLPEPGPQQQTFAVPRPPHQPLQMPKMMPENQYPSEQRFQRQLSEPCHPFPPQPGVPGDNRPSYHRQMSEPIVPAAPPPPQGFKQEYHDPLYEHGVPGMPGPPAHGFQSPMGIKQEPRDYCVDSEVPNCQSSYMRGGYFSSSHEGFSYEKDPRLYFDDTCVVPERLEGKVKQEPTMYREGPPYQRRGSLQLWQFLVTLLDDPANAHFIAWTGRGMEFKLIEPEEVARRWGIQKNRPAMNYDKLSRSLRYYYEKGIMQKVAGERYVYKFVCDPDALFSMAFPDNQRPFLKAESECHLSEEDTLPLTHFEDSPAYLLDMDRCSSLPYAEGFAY
# In short: as §1
# [3] = target: HSF1 (Homo sapiens, UniProt Q00613 1-529); conditions: protein: recombinant; tags: N-terminal GST; chain copies: 3; dsDNA, one strand shown
# Chain of HSF1 (Q00613 whole entry): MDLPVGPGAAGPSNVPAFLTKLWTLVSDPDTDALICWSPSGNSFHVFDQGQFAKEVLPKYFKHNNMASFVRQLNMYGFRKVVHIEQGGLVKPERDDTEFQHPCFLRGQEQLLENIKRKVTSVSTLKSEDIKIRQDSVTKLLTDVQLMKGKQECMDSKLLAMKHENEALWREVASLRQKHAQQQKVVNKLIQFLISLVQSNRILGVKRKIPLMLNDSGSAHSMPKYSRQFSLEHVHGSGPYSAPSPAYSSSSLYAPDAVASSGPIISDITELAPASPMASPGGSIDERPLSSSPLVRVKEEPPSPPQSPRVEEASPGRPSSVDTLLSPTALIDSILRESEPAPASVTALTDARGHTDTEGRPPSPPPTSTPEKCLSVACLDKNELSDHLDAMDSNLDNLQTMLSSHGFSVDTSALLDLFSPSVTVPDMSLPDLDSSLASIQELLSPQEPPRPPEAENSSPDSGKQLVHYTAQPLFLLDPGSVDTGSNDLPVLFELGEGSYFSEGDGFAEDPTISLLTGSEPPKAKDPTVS
# In short: as §1
# [4] = target: T2, SPIC (Homo sapiens, UniProt Q8N5J4 1-248); conditions: protein: recombinant; tags: N-terminal GST; dsDNA, one strand shown
# T2 sequence: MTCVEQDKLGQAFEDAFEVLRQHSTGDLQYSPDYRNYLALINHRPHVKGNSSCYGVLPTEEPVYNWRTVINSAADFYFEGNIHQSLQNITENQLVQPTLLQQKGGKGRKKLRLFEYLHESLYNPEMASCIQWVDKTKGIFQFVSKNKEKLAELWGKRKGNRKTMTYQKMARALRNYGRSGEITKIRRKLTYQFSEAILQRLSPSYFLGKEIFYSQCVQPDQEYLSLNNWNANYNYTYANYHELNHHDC
# In short: as §1
# [5] = target: ELF4 (Homo sapiens, UniProt Q99607 1-663); conditions: protein: recombinant; tags: N-terminal GST; dsDNA, one strand shown
# Chain of ELF4 (Q99607 whole entry): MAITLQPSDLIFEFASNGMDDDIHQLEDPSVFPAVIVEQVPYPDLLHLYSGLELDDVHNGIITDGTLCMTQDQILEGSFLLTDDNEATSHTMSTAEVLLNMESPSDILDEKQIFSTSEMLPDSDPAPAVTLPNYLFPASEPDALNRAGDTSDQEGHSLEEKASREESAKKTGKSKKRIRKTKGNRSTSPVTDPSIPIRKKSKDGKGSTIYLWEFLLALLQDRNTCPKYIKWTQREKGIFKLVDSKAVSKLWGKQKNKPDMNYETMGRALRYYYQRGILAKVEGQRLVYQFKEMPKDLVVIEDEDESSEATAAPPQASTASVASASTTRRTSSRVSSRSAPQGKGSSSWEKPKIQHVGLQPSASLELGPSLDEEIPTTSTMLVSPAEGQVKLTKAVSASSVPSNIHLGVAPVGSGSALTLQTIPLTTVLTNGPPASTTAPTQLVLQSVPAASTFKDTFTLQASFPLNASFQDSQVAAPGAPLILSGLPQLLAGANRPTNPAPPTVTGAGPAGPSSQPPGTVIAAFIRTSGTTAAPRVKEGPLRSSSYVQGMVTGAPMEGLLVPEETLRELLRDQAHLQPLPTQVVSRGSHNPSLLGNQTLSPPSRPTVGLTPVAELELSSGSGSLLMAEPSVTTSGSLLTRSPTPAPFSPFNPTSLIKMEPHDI
# In short: as §1
# [6] = target: T3, ELK4 (Homo sapiens, UniProt P28324-2 1-405); conditions: protein: recombinant; tags: N-terminal GST; dsDNA, one strand shown
# T3 sequence: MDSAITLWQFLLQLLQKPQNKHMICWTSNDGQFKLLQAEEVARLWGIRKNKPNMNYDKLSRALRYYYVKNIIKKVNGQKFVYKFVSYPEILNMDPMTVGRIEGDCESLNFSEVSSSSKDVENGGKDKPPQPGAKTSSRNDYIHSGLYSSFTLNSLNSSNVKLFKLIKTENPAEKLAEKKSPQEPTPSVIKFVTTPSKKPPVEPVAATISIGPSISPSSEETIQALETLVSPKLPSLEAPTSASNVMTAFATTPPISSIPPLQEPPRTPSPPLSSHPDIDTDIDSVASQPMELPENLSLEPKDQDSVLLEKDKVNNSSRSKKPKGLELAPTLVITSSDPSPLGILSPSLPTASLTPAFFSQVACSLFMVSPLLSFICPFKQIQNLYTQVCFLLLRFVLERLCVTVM
# In short: as §1
# [7] = target: T4, ETV2 (Homo sapiens, UniProt O00321 1-342); conditions: protein: recombinant; tags: N-terminal GST; dsDNA, one strand shown
# T4 sequence: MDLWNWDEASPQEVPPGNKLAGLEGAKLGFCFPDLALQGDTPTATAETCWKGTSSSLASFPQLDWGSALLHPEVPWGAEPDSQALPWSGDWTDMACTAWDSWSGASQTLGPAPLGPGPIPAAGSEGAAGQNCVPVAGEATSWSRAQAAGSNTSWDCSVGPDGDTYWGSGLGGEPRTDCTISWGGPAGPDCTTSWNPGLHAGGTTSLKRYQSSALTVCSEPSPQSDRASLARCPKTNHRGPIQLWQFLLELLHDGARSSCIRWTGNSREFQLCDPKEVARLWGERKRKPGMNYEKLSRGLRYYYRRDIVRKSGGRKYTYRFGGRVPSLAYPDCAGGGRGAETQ
# In short: as §1
# [8] = target: T5, ELF3 (Homo sapiens, UniProt P78545 1-371); conditions: protein: recombinant; tags: N-terminal GST; dsDNA, one strand shown
# T5 sequence: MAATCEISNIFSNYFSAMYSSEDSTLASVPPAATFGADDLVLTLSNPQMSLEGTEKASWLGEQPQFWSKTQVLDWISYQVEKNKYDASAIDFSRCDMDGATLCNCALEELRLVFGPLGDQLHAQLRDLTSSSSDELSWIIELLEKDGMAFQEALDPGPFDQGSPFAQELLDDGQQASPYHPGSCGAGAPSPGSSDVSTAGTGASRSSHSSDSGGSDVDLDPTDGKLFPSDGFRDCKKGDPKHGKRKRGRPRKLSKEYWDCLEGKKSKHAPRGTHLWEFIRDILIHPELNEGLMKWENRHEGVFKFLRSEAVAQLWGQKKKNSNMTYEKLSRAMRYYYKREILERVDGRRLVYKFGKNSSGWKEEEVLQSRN
# In short: as §1
# [9] = target: CRX (Homo sapiens, UniProt O43186 1-299); conditions: protein: recombinant; tags: N-terminal GST; dsDNA, one strand shown
# Chain of CRX (O43186 whole entry): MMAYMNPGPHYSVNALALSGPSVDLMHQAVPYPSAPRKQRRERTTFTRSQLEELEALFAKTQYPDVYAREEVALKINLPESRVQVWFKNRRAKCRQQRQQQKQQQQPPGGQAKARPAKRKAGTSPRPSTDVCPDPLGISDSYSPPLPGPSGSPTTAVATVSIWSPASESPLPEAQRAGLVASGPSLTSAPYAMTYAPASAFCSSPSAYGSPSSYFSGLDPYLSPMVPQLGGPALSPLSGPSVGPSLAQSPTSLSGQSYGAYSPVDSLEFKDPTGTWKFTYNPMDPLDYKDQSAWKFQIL
# In short: as §1
# [10] = target: ETV1 (Homo sapiens, UniProt P50549 1-477); conditions: protein: recombinant; tags: N-terminal GST; dsDNA, one strand shown
# Chain of ETV1 (P50549 whole entry): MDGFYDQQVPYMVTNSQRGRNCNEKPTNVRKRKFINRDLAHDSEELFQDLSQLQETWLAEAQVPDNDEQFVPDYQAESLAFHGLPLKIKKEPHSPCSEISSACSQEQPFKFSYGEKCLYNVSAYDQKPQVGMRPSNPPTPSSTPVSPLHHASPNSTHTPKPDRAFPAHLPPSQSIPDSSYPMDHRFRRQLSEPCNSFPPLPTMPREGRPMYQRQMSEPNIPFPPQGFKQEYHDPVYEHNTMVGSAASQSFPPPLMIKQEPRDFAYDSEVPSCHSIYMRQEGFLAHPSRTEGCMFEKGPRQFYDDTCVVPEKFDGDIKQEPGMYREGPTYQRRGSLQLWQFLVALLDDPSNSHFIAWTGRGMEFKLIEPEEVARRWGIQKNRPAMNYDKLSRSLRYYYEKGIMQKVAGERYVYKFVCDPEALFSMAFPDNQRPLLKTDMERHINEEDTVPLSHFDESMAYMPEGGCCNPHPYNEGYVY
# In short: as §1
# [11] = target: T6, ERF (Homo sapiens, UniProt P50548 1-548); conditions: protein: recombinant; tags: N-terminal GST; dsDNA, one strand shown
# T6 sequence: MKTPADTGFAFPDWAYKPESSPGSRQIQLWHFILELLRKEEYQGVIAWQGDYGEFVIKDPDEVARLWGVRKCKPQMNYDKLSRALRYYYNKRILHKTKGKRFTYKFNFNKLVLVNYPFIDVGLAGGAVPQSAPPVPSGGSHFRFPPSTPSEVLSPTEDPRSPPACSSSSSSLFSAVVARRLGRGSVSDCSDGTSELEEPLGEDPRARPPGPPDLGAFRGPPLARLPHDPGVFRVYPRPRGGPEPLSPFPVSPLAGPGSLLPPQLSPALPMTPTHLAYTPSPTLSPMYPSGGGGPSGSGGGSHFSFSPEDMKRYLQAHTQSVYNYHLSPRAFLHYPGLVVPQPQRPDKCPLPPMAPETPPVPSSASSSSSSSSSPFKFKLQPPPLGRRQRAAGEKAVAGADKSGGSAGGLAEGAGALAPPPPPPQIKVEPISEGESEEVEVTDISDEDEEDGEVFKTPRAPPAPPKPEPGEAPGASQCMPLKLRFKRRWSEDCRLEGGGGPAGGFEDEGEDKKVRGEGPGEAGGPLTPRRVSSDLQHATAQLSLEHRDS
# In short: as §1
# [12] = target: T7, ETV3L (Homo sapiens, UniProt Q6ZN32 1-361); conditions: protein: recombinant; tags: N-terminal GST; dsDNA, one strand shown
# T7 sequence: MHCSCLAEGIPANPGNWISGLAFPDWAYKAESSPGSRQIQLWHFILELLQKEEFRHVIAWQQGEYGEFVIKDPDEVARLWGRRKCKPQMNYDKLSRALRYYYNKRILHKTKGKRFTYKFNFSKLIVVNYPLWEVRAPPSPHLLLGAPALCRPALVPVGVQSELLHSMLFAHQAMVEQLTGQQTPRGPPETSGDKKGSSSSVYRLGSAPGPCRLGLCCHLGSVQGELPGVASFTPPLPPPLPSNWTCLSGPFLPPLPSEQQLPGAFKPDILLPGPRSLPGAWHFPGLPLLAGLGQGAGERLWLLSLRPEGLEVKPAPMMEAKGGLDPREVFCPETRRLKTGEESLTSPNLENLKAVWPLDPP
# In short: as §1
# [13] = target: T8, ETS2 (Homo sapiens, UniProt P15036 1-469); conditions: protein: recombinant; tags: N-terminal GST; dsDNA, one strand shown
# T8 sequence: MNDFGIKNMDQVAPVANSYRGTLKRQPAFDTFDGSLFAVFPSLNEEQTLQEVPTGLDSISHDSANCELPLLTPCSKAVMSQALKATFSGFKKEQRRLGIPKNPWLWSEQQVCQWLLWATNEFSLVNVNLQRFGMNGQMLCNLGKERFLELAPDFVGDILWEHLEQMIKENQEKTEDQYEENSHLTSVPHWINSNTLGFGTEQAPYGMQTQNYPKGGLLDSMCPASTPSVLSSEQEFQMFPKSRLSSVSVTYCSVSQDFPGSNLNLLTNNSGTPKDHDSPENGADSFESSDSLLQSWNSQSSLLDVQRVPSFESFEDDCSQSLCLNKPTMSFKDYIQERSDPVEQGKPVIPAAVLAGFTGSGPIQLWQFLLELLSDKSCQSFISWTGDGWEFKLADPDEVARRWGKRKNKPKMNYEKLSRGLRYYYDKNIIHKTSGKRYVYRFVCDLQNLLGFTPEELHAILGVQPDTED
# In short: as §1
# [14] = target: T9, SPDEF (Homo sapiens, UniProt O95238 1-335); conditions: protein: recombinant; tags: N-terminal GST; dsDNA, one strand shown
# T9 sequence: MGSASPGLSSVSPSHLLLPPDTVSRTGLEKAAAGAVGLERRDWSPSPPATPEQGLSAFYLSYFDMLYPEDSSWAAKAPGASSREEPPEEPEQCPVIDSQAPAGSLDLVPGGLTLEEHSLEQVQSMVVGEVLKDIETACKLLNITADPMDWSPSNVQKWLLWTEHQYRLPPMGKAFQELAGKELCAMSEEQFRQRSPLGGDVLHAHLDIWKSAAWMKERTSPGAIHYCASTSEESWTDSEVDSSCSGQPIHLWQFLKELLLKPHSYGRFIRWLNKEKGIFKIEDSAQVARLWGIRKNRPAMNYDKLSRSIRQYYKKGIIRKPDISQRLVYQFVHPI
# In short: as §1
# [15] = target: T10, ETV7 (Homo sapiens, UniProt Q9Y603 1-341); conditions: protein: recombinant; tags: N-terminal GST; dsDNA, one strand shown
# T10 sequence: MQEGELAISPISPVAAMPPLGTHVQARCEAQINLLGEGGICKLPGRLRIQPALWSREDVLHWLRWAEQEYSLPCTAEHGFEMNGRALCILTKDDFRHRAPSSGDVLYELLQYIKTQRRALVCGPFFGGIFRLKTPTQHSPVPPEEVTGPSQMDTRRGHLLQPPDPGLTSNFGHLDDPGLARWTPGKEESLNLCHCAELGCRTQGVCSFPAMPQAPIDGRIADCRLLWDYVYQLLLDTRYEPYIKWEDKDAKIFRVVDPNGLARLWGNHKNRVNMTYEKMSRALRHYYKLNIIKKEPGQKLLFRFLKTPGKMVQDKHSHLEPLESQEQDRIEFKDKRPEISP
# In short: as §1
# [16] = target: T11, ELF5 (Homo sapiens, UniProt Q9UKW6-2 1-255); conditions: protein: recombinant; tags: N-terminal GST; dsDNA, one strand shown
# T11 sequence: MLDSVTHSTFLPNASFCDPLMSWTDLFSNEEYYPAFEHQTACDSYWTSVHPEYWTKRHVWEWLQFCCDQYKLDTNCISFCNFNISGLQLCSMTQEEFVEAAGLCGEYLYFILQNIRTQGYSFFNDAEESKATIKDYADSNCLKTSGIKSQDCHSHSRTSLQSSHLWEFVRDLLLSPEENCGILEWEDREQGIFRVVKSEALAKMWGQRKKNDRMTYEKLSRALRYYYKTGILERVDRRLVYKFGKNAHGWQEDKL
# In short: as §1
# [17] = target: T12, ETV3 (Homo sapiens, UniProt P41162-2 1-143); conditions: protein: recombinant; tags: N-terminal GST; dsDNA, one strand shown
# T12 sequence: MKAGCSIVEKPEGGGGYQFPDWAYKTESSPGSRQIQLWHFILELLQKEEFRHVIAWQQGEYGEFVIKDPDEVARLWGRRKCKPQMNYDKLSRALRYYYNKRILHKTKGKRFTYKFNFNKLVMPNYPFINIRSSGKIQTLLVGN
# In short: as §1
# [18] = target: ETV6 (Homo sapiens, UniProt P41212 1-452); conditions: protein: recombinant; tags: N-terminal GST; dsDNA, one strand shown
# Chain of ETV6 (P41212 whole entry): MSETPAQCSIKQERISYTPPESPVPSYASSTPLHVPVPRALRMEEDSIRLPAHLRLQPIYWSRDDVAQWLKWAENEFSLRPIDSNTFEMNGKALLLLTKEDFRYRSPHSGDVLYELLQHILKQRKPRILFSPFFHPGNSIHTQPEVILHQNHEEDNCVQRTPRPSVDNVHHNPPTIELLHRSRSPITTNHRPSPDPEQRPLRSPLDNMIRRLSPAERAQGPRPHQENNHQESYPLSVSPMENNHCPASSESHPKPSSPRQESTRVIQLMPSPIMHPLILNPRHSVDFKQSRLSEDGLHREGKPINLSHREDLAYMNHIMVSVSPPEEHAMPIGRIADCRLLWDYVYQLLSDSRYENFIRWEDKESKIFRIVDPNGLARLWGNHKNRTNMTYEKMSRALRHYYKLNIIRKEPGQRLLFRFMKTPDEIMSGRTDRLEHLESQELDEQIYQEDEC
# In short: as §1
sequence,measurement,setting,value
CTCTGA,binding signal,[1],"1.23 fold enrichment (6-mer frequency, TF over GST control)"
same,binding signal,[2],"1.15 fold enrichment (6-mer frequency, TF over GST control)"
same,binding signal,[3],"1.06 fold enrichment (6-mer frequency, TF over GST control)"
same,binding signal,[4],"1.24 fold enrichment (6-mer frequency, TF over GST control)"
same,binding signal,[5],"1.23 fold enrichment (6-mer frequency, TF over GST control)"
same,binding signal,[6],"1.15 fold enrichment (6-mer frequency, TF over GST control)"
same,binding signal,[7],"1.12 fold enrichment (6-mer frequency, TF over GST control)"
same,binding signal,[8],"1.09 fold enrichment (6-mer frequency, TF over GST control)"
same,binding signal,[9],"1.08 fold enrichment (6-mer frequency, TF over GST control)"
same,binding signal,[10],"1.3 fold enrichment (6-mer frequency, TF over GST control)"
same,binding signal,[11],"1.22 fold enrichment (6-mer frequency, TF over GST control)"
same,binding signal,[12],"1.07 fold enrichment (6-mer frequency, TF over GST control)"
same,binding signal,[13],"1.25 fold enrichment (6-mer frequency, TF over GST control)"
same,binding signal,[14],"1.11 fold enrichment (6-mer frequency, TF over GST control)"
same,binding signal,[15],"1.34 fold enrichment (6-mer frequency, TF over GST control)"
same,binding signal,[16],"1.11 fold enrichment (6-mer frequency, TF over GST control)"
same,binding signal,[17],"1.19 fold enrichment (6-mer frequency, TF over GST control)"
same,binding signal,[18],"1.16 fold enrichment (6-mer frequency, TF over GST control)"
